This is a sample that favours compounds with a hit; in the whole collection about 2.4% have one here.
D2 antagonist – antagonists of human D2 dopamine receptor. P14416. inhibition, % at 10 µM. 340,000 tested, 2% active. HEK293 TREx D2 cells, calcium flux, dopamine EC80; in the data active = inhibition above about 30%; inactive = below that, where a call was filed
Target sequence (P14416 whole entry, looked up): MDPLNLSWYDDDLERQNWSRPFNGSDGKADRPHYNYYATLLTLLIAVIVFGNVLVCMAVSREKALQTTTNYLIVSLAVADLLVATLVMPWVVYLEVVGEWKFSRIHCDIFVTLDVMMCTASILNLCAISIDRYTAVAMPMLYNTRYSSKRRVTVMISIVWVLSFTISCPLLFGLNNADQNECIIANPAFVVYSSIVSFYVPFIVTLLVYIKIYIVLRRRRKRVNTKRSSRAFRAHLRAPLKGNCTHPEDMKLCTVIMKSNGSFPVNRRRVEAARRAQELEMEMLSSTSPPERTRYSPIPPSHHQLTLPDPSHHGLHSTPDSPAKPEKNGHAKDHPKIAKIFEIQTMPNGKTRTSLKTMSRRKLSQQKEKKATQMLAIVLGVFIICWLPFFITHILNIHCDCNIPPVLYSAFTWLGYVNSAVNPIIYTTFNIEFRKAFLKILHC
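Antagonism is scored as inhibition of an EC80 dopamine-evoked calcium signal in a force-coupled, tetracycline-inducible HEK293 T-REx D2 line, with compound present 180 s before agonist.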
D2 PAM-1 – human D2 receptor positive allosteric modulation; P14416; DiscoveRx D2 beta-arrestin cells, luminescence, 90 min; 100% = 57 uM dopamine signal; potentiation, % (test concentration not listed); 360,000 tested, 0.23% active; AID 624464; in the data active = potentiation above about 50%; inconclusive = mostly about 30% to 49%
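D2 cells co-treated with compound plus 50 nM dopamine (EC20) for 90 min at 37 deg C to detect potentiation. Beta-arrestin recruitment was read as enzyme-fragment luminescence after 1 h at ambient temperature. Full response was set by 57 uM dopamine.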
D2 ag-1 – D2 dopamine receptor (human) agonism; activation, % at 2 µM; P14416; HEK293 T-REx D2 cells, calcium flux agonist mode; 340,000 tested, 0.53% active;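 active = activation over 3 SD above normal in the single-dose calcium agonist read, cut at about 30% in these data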
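Tetracycline-induced HEK293 T-REx cells with force-coupled D2 receptor, plated overnight at 30 C, loaded with no-wash calcium dye. After a 10 s baseline, compound was pin-added and calcium flux read kinetically for 180 s; calcium rises flagged agonists.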
D2 ag-2 – activates the human D2 dopamine receptor; P14416; DiscoveRx PathHunter D2 beta-arrestin, luminescence, 90 min; 100% = 57 uM dopamine signal; activation, % (concentration not given with the values); 360,000 tested, 0.084% active; AID 624465; in the data active = activation above about 40%; inconclusive = between about 15% and that limit
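Agonist mode: compounds alone added to overnight-plated D2 PathHunter cells for 90 min at 37 C, with 57 uM final dopamine (EC100) defining full response. Beta-arrestin recruitment detected by chemiluminescent reagent, read after 1 h at ambient temperature.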
D2 PAM-2 – positively modulates the human D2 dopamine receptor allosterically. P14416. HEK293 T-REx D2, calcium flux, EC20 dopamine potentiation. potentiation, % at 10 µM. 340,000 tested, 0.34% active. AID 485347;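 active = potentiation over 3 SD above the plate norm, cut at about 30% in these data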
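Tetracycline-induced Hek293 Trex D2 cells, force-coupled to calcium, loaded with no-wash calcium dye. Compound added with 180 s kinetic read for agonism, then EC20 dopamine and a further 180 s read for potentiation.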
Each line names hits and unclear results; the compound was inactive in the other large screens; ! = not confirmed by another sample.

CCOc1ccc(NC(=O)Cn2cc(C(=O)c3ccccc3)c3ccccc32)cc1	none (no result: D2 antagonist, D2 PAM-1, D2 ag-2)
Clc1ccc(C(OCCN2CCCCC2)c2ccccc2)cc1 (configuration not stated)	D2 antagonist 43
C1=C(CCNCc2ccccc2)CCCC1	D2 antagonist 39
Cc1ccccc1-n1c(C)nc2ccccc2c1=O	D2 PAM-2 31
CCOC(=O)c1c(C)n(Cc2ccco2)c2c1cc(O)c1ccccc12	D2 PAM-1 72, D2 ag-2 inconclusive
COc1ccccc1CN1CCN(C(=O)COc2ccccc2)CC1	D2 antagonist 33
COc1ccc(C(c2c(O)c3ccccc3oc2=O)c2c(C)n(C)n(-c3ccccc3)c2=O)cc1 (configuration not stated)	D2 antagonist 93
CCC(C)NC(=O)CCC(=O)OC1O[C@H]2OC3(C)CC[C@H]4[C@H](C)CCC(C1C)C24OO3 (some centres not stated)	D2 ag-2 57
CN1CCC(OC(=O)C2c3ccccc3Oc3ccccc32)CC1	D2 antagonist 33
COCCOC(=O)c1c(N)n(Cc2ccccc2)c2nc3ccccc3nc12	D2 antagonist 36
NCCc1c[nH]c2ccccc12	none
C=CCn1c(O)c(C(CC)=NC2CC2)c(=O)[nH]c1=O	D2 antagonist 39
O=C(c1ccc2c(c1)N(Cc1c(F)cccc1Cl)C(=O)c1ccccc1S2)N1CCC2(CC1)OCCO2	none (no result: D2 antagonist, D2 PAM-1, D2 ag-2)
O=C(CN1CC=C(c2ccccc2)CC1)Nc1c(Cl)cccc1Cl	none
COc1cc(C)c(CN2CC=C(c3ccc(F)cc3)CC2)cc1C	D2 antagonist 84
Cc1ncc([N+](=O)[O-])n1CCOC(N)=O	D2 antagonist 38
CC(C)N1CCN(Cc2cccc([N+](=O)[O-])c2)CC1	none (no result: D2 PAM-2)
COc1ccc(C)cc1NC(=O)c1cccn(Cc2cccc([N+](=O)[O-])c2)c1=O	none (no result: D2 antagonist, D2 PAM-1, D2 ag-1, D2 ag-2)
COC(=O)C1=C(c2ccc(F)cc2OCc2ccccc2)C[C@@H]2CC[C@H]1N2C(=O)NCc1ccccc1C(F)(F)F	none
COc1cccc(CNCCc2c[nH]c3ccccc23)c1	D2 antagonist 46
COc1ccc(OCC(=O)N2CCN(Cc3ccc(SC)cc3)CC2)cc1	D2 antagonist 46, D2 PAM-2 34!
CC(=NCCN1CCOCC1)c1c(O)n(Cc2ccccc2)c(=O)[nH]c1=O	none
O=[N+]([O-])c1ccccc1CN1CC=C(c2ccc(F)cc2)CC1	none
O=C(c1ccc2c(c1)N(Cc1ccc(F)cc1Cl)C(=O)c1ccccc1S2)N1CCC2(CC1)OCCO2	none (no result: D2 antagonist, D2 PAM-1, D2 ag-2)
COc1cc2c(cc1OC)-c1c3c(cc4c1[C@@H](C2)N(C)CC4)OCO3	none
COc1ccc(CN2CC=C(c3ccc(F)cc3)CC2)cc1Br	D2 antagonist 63
COc1ccc(NC(=O)CN2C(=O)C(C)N=C(c3ccccc3F)c3cc(Cl)ccc32)c(OC)c1 (configuration not stated)	none (no result: D2 antagonist, D2 PAM-1, D2 ag-2)
O=C(c1ccc(CS(=O)(=O)c2ccccc2)o1)N1CCC2(CC1)OCCO2	none
CCN(CC)C(=O)c1ccc(NC(=O)CCn2nc(-c3ccc(C)cc3)c3ccccc3c2=O)cc1	none (no result: D2 antagonist, D2 PAM-1, D2 ag-1, D2 ag-2)
CCc1ccc(NC(=O)c2cccn(Cc3cccc([N+](=O)[O-])c3)c2=O)cc1	none (no result: D2 antagonist, D2 PAM-1, D2 ag-2)
O=C1CN=C(c2ccccc2)c2cc(Cl)ccc2N1Cc1ccc(Cl)cc1	none (no result: D2 antagonist, D2 PAM-1, D2 ag-2)
CN1CCN(c2csc3ccc(F)cc3c2=O)CC1	none (no result: D2 antagonist, D2 PAM-1, D2 ag-1, D2 ag-2)
Cc1cccc(N2CCN(Cc3ccc4c(c3)OCO4)CC2)c1C	D2 antagonist 66
Cc1ccc(C2CC3CCC(C2)N3Cc2ccccc2F)cc1 (configuration not stated)	D2 antagonist 68
CNC(C)Cc1ccccc1Sc1ccc(O)cc1 (configuration not stated)	D2 antagonist 67
CCOC(=O)c1c(N)n(Cc2ccco2)c2nc3ccccc3nc12	D2 antagonist 30
CC1=CC(=O)C2=C(C)CC(O)C3C(C)C(=O)OC3C12 (configuration not stated)	D2 antagonist 35
COc1ccc(N2C(=O)NC(=O)/C(=C/c3ccc(N4CCOCC4)cc3)C2=O)cc1	none (no result: D2 PAM-1, D2 ag-2)
O=[N+]([O-])c1cccc(CN2CC=C(c3ccc(F)cc3)CC2)c1	D2 antagonist 73
COc1ccc2[nH]cc(CCNCc3cccnc3)c2c1	none
COc1ccccc1-n1c(-c2ccccc2)nc2ccccc2c1=O	D2 antagonist 40
CCCC(=O)NC1=C(N2CC2)C(=O)C(NC(=O)CCC)=C(N2CC2)C1=O	none (no result: D2 antagonist, D2 ag-1, D2 PAM-2)
O=C(Nc1ccc(F)c(Cl)c1)N(Cc1ccc2c(c1)OCO2)C1CCN(Cc2ccccc2)CC1	none (no result: D2 antagonist, D2 PAM-1, D2 ag-2)
CCn1c(O)c(C=Nc2ccc(N3CCOCC3)cc2)c(=O)n(CC)c1=S	D2 ag-1 35
C[C@@H]1C[C@H]2OC(=O)C3(CO3)[C@H]2[C@H](O)[C@]2(C)C(=O)C3OC3[C@@H]12 (some centres not stated)	D2 antagonist 41 (no result: D2 PAM-1, D2 ag-2)
CCNC(=O)NC(=O)C(C)OC(=O)c1c(C)nn(Cc2ccccc2Cl)c1Cl (configuration not stated)	none
CC1=NN=C(c2ccc(N)cc2)c2cc3c(cc2C1)OCO3	D2 ag-2 70
CCOC(=O)c1c(N)n(CCCOC(=O)c2ccco2)c2nc3ccccc3nc12	D2 PAM-1 86, D2 ag-2 inconclusive
O=C(CNC(=O)c1ccc(Cl)cc1)Nc1ccc(Br)cc1C(=O)c1ccccc1	D2 antagonist 34
CC(=NCCC1=CCCCC1)c1c(O)n(-c2ccccc2)c(=O)[nH]c1=O	D2 antagonist 31
COC(=O)C1=C(c2ccc(OCc3ccccc3)cc2)C[C@@H]2CC[C@H]1N2C(=O)NC1CCN(Cc2ccccc2)CC1	D2 antagonist 70
CN1C[C@H](CNC(=O)OCc2ccccc2)C[C@@H]2c3cccc4c3c(cn4C)C[C@H]21	D2 antagonist 78
COc1ccc(F)cc1C(=O)C1CCCN(Cc2cnc(C)s2)C1 (configuration not stated)	none
C=CCn1c(O)c(C(C)=NCCN2CCOCC2)c(=O)[nH]c1=O	D2 antagonist 39
